Assay outcomes: PubChem BioAssay, National Center for Advancing Translational Sciences (NCATS)
Rows were chosen to be rich in hits. Some 18% of all compounds tested hit in one or more screens of this group.
VP16 counter: VP16 counterscreen qHTS for inhibitors of ROR gamma transcriptional activity | Drosophila S2 Gal4-VP16 UAS-luciferase, luminescence, 20 h | Potency, µM (series often up to 53.6 µM), for the others: at the highest dose activity, negative = inhibition, most hits filed as inhibitors | hit rate 3.5% among 310,000;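 further: Gal4-VP16 expression switched on by copper sulfate through the metallothionein promoter; potency means the concentration at half of the fitted maximal effect; nearly all actives have a fitted effect of over 50% in size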
TDP1 cell noCPT: qHTS for Inhibitors of human tyrosyl-DNA phosphodiesterase 1 (TDP1): qHTS in cells in absence of CPT; DT40 Tdp1-/- hTDP1 cells, no CPT, ATP luminescence, 48 h; Potency, µM (titrated, usually from 46.2 µM), for inactives: top-dose activity change, negative = growth inhibition, hits mostly inhibitors; hit rate 15% among 420,000; AID 686978, 2013; further: potency means the concentration at half of the fitted maximal effect; nearly all actives have a fitted effect of over 55% in size
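Camptothecin absent (DMSO only). Human TDP1-complemented DT40 knockout cells, 400 cells/well, 37 °C for minimum 48 hr; ATP measured via CellTiter-Glo, 30 min dark incubation, luminescence.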
TDP1 cell CPT: qHTS for Inhibitors of human tyrosyl-DNA phosphodiesterase 1 (TDP1): qHTS in cells in presence of CPT; chicken DT40 Tdp1-/-;hTDP1 cells + 20 nM CPT, ATP luminescence, 48 h; Potency, µM (highest dose often 46.2 µM), inactives show top-dose activity change, negative = growth inhibition, hits mostly inhibitors; hit rate 12% among 420,000; further: potency means the concentration at half of the fitted maximal effect; nearly all actives have a fitted effect of over 55% in size
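Cell growth measured by CellTiter-Glo luminescence after a minimum 48 h, 37 C compound exposure with 20 nM CPT in Tdp1-knockout DT40 cells stably expressing hTDP1, seeded 400/well; qHTS titration format.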
LDHA block: qHTS assay for inhibitors of human lactate dehydrogenase; L-lactate dehydrogenase A chain (Homo sapiens), P00338; purified LDHA, NADH/diaphorase-resazurin fluorescence; stronger effect = lower value; activity change, % (values are at about 110 or 230 µM); hit rate 0.15% among 480,000; AID 1347041, 2019; in the data active means activity change below about -30%; inconclusive means mostly about -25% to -30%;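 further: plate controls were DMSO wells for no effect and wells without enzyme for full effect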
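LDH5 2 nM; NADH 0.06 mM, pyruvate 0.2 mM; 200 mM Tris pH 7.4, EDTA, Tween-20; 5 min RT. Detection: diaphorase 0.133 mg/mL + resazurin 37 µM, fluorescence ex540/em590 at 0 and 20 min; normalized to enzyme-free and DMSO wells.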
IL-1B inflam inh: qHTS for Inhibitors of Inflammasome Signaling: IL-1-beta AlphaLISA Primary Screen; THP-1 LPS/ATP IL-1B secretion, AlphaLISA, 16 h; stronger effect = lower value; activity change, % at 57.5 µM; hit rate 4.7% among 360,000; in the data active means activity change below about -50%; inconclusive means mostly about -30% to -49%
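Secreted IL-1B measured by AlphaLISA bead assay after 16 h compound exposure of THP-1 cells; compounds (final up to 57.5 uM) added 1 h before LPS (250 ng/mL) and ATP (1.25 mM) stimulation; lower signal means less secretion.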
RORg inh: qHTS for inhibitors of ROR gamma transcriptional activity; Drosophila S2 Gal4-RORgamma UAS-luciferase reporter, 20 h; Potency, µM (top dose mostly 53.6 µM), for inactives: top-dose activity change, negative = inhibition, most hits filed as inhibitors; hit rate 5.4% among 310,000; further: potency means the concentration at half of the fitted maximal effect; nearly all actives have a fitted effect of over 60% in size
Target sequence (P51450 whole entry, looked up, the tested form may be a part): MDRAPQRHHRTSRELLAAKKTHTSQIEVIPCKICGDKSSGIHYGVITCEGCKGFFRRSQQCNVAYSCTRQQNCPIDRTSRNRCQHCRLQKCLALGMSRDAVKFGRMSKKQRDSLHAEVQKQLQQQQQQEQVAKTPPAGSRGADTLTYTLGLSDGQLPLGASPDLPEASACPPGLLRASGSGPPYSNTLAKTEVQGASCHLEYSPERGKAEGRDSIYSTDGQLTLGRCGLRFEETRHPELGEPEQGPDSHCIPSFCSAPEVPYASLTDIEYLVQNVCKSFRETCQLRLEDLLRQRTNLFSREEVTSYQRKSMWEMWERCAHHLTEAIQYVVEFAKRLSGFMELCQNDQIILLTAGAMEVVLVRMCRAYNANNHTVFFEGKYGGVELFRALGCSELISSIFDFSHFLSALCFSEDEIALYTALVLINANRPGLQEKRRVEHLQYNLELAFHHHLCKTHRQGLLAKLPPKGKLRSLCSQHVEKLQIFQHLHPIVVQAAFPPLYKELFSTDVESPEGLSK
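Using a luciferase readout, inhibitors were identified by reduced reporter activity in Drosophila cells coexpressing a copper-inducible Gal4–ROR gamma fusion and UAS-driven Photinus luciferase, incubated 20 hr after 700 uM copper sulfate.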
Numbers without * were called inactive; i = inactive; ? = inconclusive; · = no result shown; ! = not active in a repeat; [ ] = remark or other dose. Unless noted, the call rests on the fitted dose curve; in most records, active means well fitted curve in the direction sought with a large enough effect; inconclusive means small, poorly fitted or top-dose-only effect, or another doubt; inactive means no such curve, though single readings can be large; an effect the other way counts as inactive or inconclusive. Unless noted, on the % scale 0 is the no-effect control and ±100 the full control effect.

SMILES	VP16 counter	TDP1 cell noCPT	TDP1 cell CPT	LDHA block	IL-1B inflam inh	RORg inh
CNc1ccc(-c2nc(-c3ccccn3)no2)cc1[N+](=O)[O-]	·	-16.9%	-10.7%	0.8	·	·
COc1ccc(C(=O)Nc2ccc(C)cn2)cc1S(=O)(=O)N1CCCc2ccccc21	·	?	?	-3.5	-5.8	·
CCCN(CCC)S(=O)(=O)c1ccc(C(=O)N2CCC(=O)c3ccccc32)cc1	-8.6%	23.1µM*	?	-1.0	18.6	16.7%
CN(Cc1ccccc1)C(=O)c1ccc(Cl)c([N+](=O)[O-])c1	1.2%	?	?	-1.4	-89.9*	?
CNC(=S)NNC(=O)c1cc(C(C)(C)C)nn1Cc1ccc(F)cc1	-19.2%	16.4µM*	?	-9.8	-0.4	?
CCOC(=O)C(C#N)C(N)=O (stereo unspecified)	·	·	·	4.1	·	·
CC(C)(C)OC(=O)C[C@@H]1C/C=C\C[C@@H](CC(=O)N(CCO)Cc2ccccc2)C(=O)N[C@H](C(C)(C)C)COC1=O	·	?	20.6µM*	3.4	13.6	·
Cn1c(SCc2csc(-c3ccccc3)n2)nnc1C1CC1	·	·	·	-7.1	·	·
CC(C)(C)OC(=O)C[C@@H]1C/C=C\C[C@H](CC(=O)N(CCO)Cc2ccccc2)C(=O)N[C@H](Cc2ccccc2)COC1=O	·	23.1µM*	?	1.1	-18.7	·
CCc1nc2ccc(C(=O)N3CCN(c4ccccc4F)CC3)cc2nc1CC	-3.1%	5.8µM*!	20.6µM*	-3.2	-10.7	0.0%
CS(=O)(=O)c1ccc2nc(NC(=O)Cc3ccc(Cl)cc3)sc2c1	·	·	·	3.2	·	·
CCN(CC)CCN(C(=O)/C=C/c1cccs1)c1nc2ccc(C)cc2s1	-17.5%	6.51µM*	?	-3.8	4.8	-18.2%
Cc1cc(C)nc(NC(=NCCc2c[nH]c3ccccc23)NC(=O)C(C)(C)C)n1	?	14.6µM*	?	-3.0	-0.6	7.08µM*
CN=C1C=CC(=C(c2ccc(N(C)C)cc2)c2ccc(N(C)C)cc2)C=C1	2.51µM*	0.211µM*	0.211µM*	·	·	?
Cc1cccc(N2CCN(Cc3cn(C)nc3-c3ccccc3F)CC2)n1	-5.8%	2.59µM*	1.84µM*	3.4	0.0	-27.4%
Cc1sc(-c2nc(-c3cccc(F)c3)no2)cc1S(=O)(=O)Nc1ccc(F)cc1	·	·	·	2.4	·	·
C/C(=N/Nc1ccc(S(N)(=O)=O)cc1[N+](=O)[O-])c1ccccc1Cl	·	·	·	1.6	·	·
O=C(Nc1ccccc1)c1cccc(S(=O)(=O)Nc2cccc(F)c2)c1	·	25.9µM*	?	-1.6	·	·
COc1ccccc1N1CCN(c2nc3c(S(=O)(=O)c4ccccc4)nnn3c3ccc(Cl)cc23)CC1	·	-23.4%	6.4%	-12.2	·	·
CC(=O)Nc1ccc(NC(=O)C2Cc3c(-c4ccc(Cl)cc4)ccnc3O2)cc1 (stereo unspecified)	·	-1.5%	-3.3%	-14.5	9.8	·
COc1cc(NC(=O)NC(C)c2ccc(Cl)cc2Cl)cc(OC)c1OC (stereo unspecified)	·	·	·	4.3	·	·
CCOc1cc(C2N=C(N)Nc3nc4cc5c(cc4n32)OCCCO5)cc(Cl)c1O (stereo unspecified)	·	·	·	26.1	·	·
CCCNC(=O)c1cc2c(c(-c3cccc(-c4ccc(F)cc4)c3)n1)[C@@H](CCO)N(S(=O)C(C)(C)C)C2 (stereo partly specified)	·	?	?	-1.9	-27.7	·
CCc1nc(SCC(=O)Nc2cc(C)ccc2OC)c2c(C)c(C)sc2n1	2.0%	14.6µM*	-6.3%	-5.5	3.6	-17.5%
CC(NC(=O)c1sc2cc([N+](=O)[O-])ccc2c1Cl)C(C)(C)C (stereo unspecified)	12.6µM*	4.11µM*	5.17µM*	-3.0	?	?
O=C(NC1CCCCC1)C1CCCN(CCCc2nc3ccccc3o2)C1 (stereo unspecified)	·	·	·	5.5	·	·
